The text below walks through data of PubChem BioAssay (NCATS).

Results filed as inconclusive are left out. Entries that show only a call come without a potency. Active and inactive are the calls of the source. Calls follow the shape of the dose curve; as a rule, active = well fitted curve in the direction sought with a large enough effect; inconclusive = small, poorly fitted or top-dose-only effect, or another doubt; inactive = no such curve, though single readings can be large; an effect the other way counts as inactive or inconclusive.

Chain of Ferritin light chain (Equus caballus) (P02791 2-175 limits assumed): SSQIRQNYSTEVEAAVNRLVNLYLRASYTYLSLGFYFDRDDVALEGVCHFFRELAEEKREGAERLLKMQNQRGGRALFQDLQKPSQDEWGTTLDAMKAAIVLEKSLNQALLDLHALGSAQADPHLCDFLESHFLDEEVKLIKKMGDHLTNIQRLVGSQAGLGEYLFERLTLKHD
Chain of ATP-dependent DNA helicase Q1 (Homo sapiens) (P46063 whole entry, looked up): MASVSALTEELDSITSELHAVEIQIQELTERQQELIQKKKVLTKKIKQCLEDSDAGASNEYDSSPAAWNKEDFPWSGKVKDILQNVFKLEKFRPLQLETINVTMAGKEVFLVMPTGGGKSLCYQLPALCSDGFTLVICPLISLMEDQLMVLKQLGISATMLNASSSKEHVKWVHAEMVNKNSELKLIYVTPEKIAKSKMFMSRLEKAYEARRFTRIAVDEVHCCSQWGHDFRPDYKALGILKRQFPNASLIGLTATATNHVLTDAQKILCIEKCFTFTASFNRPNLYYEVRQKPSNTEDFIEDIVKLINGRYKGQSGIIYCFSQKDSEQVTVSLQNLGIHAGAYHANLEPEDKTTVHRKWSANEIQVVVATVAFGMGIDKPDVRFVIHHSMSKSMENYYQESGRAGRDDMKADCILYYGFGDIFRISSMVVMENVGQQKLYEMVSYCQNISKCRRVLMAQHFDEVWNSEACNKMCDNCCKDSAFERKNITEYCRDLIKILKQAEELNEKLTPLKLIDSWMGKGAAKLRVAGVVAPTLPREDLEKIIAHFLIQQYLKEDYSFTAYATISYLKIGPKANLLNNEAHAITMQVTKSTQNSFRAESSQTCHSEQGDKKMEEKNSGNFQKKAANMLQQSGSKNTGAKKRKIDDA
Chain of RecQ-like DNA helicase BLM (Homo sapiens) (P54132 whole entry, looked up): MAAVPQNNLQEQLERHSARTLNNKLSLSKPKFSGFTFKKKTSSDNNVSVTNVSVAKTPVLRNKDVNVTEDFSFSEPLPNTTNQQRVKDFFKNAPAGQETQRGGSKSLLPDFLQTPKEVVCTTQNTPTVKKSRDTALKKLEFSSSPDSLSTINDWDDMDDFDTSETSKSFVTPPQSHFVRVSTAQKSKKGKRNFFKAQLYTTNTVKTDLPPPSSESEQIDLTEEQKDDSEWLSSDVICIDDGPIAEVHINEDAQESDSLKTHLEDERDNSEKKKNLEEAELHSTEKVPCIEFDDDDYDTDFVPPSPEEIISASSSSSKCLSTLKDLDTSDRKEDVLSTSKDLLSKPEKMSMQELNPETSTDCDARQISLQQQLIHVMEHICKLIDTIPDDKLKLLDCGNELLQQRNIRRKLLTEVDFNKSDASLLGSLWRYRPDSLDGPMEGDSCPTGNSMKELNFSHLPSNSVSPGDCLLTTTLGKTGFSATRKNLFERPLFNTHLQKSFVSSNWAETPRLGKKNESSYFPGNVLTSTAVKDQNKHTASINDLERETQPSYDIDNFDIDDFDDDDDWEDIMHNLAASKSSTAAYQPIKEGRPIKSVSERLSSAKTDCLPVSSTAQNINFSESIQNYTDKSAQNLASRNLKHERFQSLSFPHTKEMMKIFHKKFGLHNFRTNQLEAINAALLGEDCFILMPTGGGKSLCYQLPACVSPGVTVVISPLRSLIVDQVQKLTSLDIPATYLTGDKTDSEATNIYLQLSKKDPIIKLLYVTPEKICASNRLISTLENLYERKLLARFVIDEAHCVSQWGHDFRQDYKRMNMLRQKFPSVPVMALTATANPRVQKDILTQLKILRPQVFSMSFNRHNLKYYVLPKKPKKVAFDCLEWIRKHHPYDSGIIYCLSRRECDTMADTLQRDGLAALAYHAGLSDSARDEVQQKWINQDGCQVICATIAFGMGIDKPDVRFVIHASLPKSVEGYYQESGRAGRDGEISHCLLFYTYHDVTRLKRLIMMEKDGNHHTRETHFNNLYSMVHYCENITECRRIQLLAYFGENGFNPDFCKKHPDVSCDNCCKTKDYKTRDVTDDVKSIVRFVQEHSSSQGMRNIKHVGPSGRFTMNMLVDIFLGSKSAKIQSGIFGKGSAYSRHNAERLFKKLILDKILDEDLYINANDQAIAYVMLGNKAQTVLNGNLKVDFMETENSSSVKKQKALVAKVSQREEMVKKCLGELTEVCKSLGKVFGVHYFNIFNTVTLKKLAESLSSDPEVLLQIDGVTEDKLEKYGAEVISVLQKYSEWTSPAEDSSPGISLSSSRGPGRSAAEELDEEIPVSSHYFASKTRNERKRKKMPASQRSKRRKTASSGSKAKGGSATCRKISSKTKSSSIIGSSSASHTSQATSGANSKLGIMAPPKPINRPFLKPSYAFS

One experiment has as its target Ferritin light chain (Equus caballus) (UniProt P02791). Briefly: qHTS Validation Assay for Identification of Novel General Anesthetics (AID 2323). Conditions: horse apoferritin, anesthetic-site fluorescent probe displacement; series mostly up to 76.9 µM. An outline of the steps:
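Competitive displacement of the profluorescent anesthetic 1-AMA (50% saturated, PBS) from 10 uM apoferritin, 10 min, room temperature. Activity is normalized 380/535 nm fluorescence; concentration-response fitted with a four-parameter Hill equation.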
On the technique in general: qHTS replaces the single test concentration by a dilution series.
Regarding `O=C(Nc1cccc(C(=O)Nc2ccc(S(=O)(=O)O)c3cc(S(=O)(=O)O)cc(S(=O)(=O)O)c23)c1)Nc1cccc(C(=O)Nc2ccc(S(=O)(=O)O)c3cc(S(=O)(=O)O)cc(S(=O)(=O)O)c23)c1`, the Potency result is “inactive”.
Take `CN1CCc2ccccc2Cc2[nH]c3ccccc3c2CC1`: the Potency result was “inactive”.
The same measure, in the same setting: the value for `Cc1ccccc1CNc1ncnc2c1ncn2C1OC(CO)C(O)C1O` (stereo not drawn) was “inactive”; that for `Cc1cc(NC(=O)Nc2ccc3c(ccn3C)c2)sn1` was “inactive”.
On the same count and under the same terms, the value for `O=C(O)[C@@H]1C[C@H](C(=O)O)N1` was “inactive”; that for `N.N.O=C(O)C1(C(=O)O)CCC1.[Pt]` was “inactive”; that for `COc1ccccc1N1CCN(CCCCNS(=O)(=O)c2cccc3c(N(C)C)cccc23)CC1` was “inactive”.
Still for that read-out and setting: next, `CCCN(CC1CC1)c1nc(C)nc(Nc2c(Cl)cc(Cl)cc2Cl)c1Cl`: “inactive”; `CO/N=C(\C(=O)N[C@@H]1C(=O)N2C(C(=O)O)=C(COC(C)=O)CS[C@H]12)c1csc(N)n1` (stereo in doubt): “inactive”; `Ic1ccc(N2CCN(Cc3c[nH]c4ncccc34)CC2)cc1`: “inactive”.
As for `Oc1cc(O)cc(/C=C/c2ccc(O)c(O)c2)c1`, the Potency result was “inactive”.
On to `CC12C(=O)OC(=O)C1(C)C1CCC2O1` (stereo not drawn), for which the Potency entry was “inactive”.
For `CC(C)Cc1ccc([C@H](C)C(=O)O)cc1`, the Potency entry is “inactive”.
Turning to `CN=c1nc(-c2ccccc2)n(-c2ccccc2)s1`, the Potency result was “inactive”.
The same measure, in the same setting: next, `CN(C)C(N)=NCCC[C@H](N)C(=O)O`: “inactive”; `O=c1[nH]c2cc(Cl)c(Cl)cc2[nH]c1=O`: “inactive”; `CCN1/C(=C/C(C)=O)Sc2ccc(OC)cc21`: “inactive”.
Still for that read-out and setting: next, `O=C1NC(O)=NC1(c1ccccc1)c1ccccc1`: “inactive”; `O=C(O)CCCC[C@@H]1CCSS1`: “inactive”.
Still for that read-out and setting: the value for `COc1ccccc1CNCCCCCCNCCCCCCCCNCCCCCCNCc1ccccc1OC` was “inactive”.
In the case of `NCCCCCCCCCCN`, the Potency entry is “inactive”.

The target in another experiment is ATP-dependent DNA helicase Q1 (Homo sapiens) (UniProt P46063). Briefly: qHTS Validation Assay for Inhibitors of RecQ-Like Dna Helicase 1 (RECQ1) (AID 2353). Also: potency is read from the fitted curve at half-maximal effect. Conditions: recombinant RECQ1 helicase DNA unwinding assay; series mostly up to 25.6 µM. Put shortly:
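50 nM RECQ1T1 preincubated 15 min with compound in Tris pH 8.0 buffer with MgCl2, DTT, Tween-20 and 2.5 ug/ml poly(dI-dC); started with 200 nM TAMRA/BHQ-2 forked duplex and 2 mM ATP. Unwinding read as fluorescence (525/598 nm), two reads 2 h apart.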
In the case of `O=C(Nc1ccccc1)c1cc([N+](=O)[O-])ccc1Cl`, the Potency result was “inactive”.
Still for that read-out and setting: the value for `CC(C)(C=O)Cc1cc(C(C)(C)C)c(O)c(C(C)(C)C)c1` was “inactive”.
On the same count and under the same terms, next, `CCCCCCCCCCCCCCCCCC(=O)OC(CC(=O)O)C[N+](C)(C)C` (stereo not drawn): “inactive”.
On the same count and under the same terms, next, `NC[C@@H]1O[C@H](C23CC4CC(CC(C4)C2)C3)Cc2c1ccc(O)c2O`: “inactive”; `CN1CCc2ccccc2Cc2[nH]c3ccccc3c2CC1`: “inactive”; `Cc1ccccc1CNc1ncnc2c1ncn2C1OC(CO)C(O)C1O` (stereo not drawn): “inactive”.
With `Cc1cc(NC(=O)Nc2ccc3c(ccn3C)c2)sn1`, the Potency result was “inactive”.
`O=C(O)[C@@H]1C[C@H](C(=O)O)N1`: the Potency entry is “inactive”.
On the same count and under the same terms, next, `O=C1C(SCCO)=C(SCCO)C(=O)c2ccccc21`: “inactive”.
Turning to `CCCCCC(O)c1cccc(OCc2ccc3ccccc3n2)c1` (stereo not drawn), the Potency result is “inactive”.
As to `Oc1ccc(C2CNCc3sccc32)cc1O` (stereo not drawn), the Potency entry is “inactive”.
Turning to `N.N.O=C(O)C1(C(=O)O)CCC1.[Pt]`, the Potency result was “inactive”.
On the same count and under the same terms, next, `COc1ccccc1N1CCN(CCCCNS(=O)(=O)c2cccc3c(N(C)C)cccc23)CC1`: “inactive”; `O=c1[nH]c2cc(C(F)(F)F)ccc2n1-c1cc(C(F)(F)F)ccc1O`: “inactive”.
Consider `CCCN(CC1CC1)c1nc(C)nc(Nc2c(Cl)cc(Cl)cc2Cl)c1Cl`, for which the Potency result was “inactive”.
For the molecule `CCCCCCCC/C=C\CCCCCCCC(=O)NCCO`, the Potency entry was “inactive”.
The same measure, in the same setting: the value for `CO/N=C(\C(=O)N[C@@H]1C(=O)N2C(C(=O)O)=C(COC(C)=O)CS[C@H]12)c1csc(N)n1` (stereo in doubt) was 10 µM (active).
On the same count and under the same terms, the value for `Ic1ccc(N2CCN(Cc3c[nH]c4ncccc34)CC2)cc1` was “inactive”.
Same read-out and setting: next, `C#CCN1C(C)=C(C(=O)OC)C(c2cccc([N+](=O)[O-])c2)C(C(=O)OCC)=C1C` (stereo not drawn): “inactive”; `Oc1cc(O)cc(/C=C/c2ccc(O)c(O)c2)c1`: “inactive”.
`Fc1ccc(C(OCCCc2cnc[nH]2)c2ccc(F)cc2)cc1`: the Potency entry was “inactive”.
As for `CC12C(=O)OC(=O)C1(C)C1CCC2O1` (stereo not drawn), the Potency entry is “inactive”.
For the molecule `N[C@@H](CC(=O)O)C(=O)O`, the Potency entry is “inactive”.
In the case of `Nc1ccn([C@@H]2O[C@H](CO)[C@@H](O)[C@@H]2O)c(=O)n1`, the Potency entry was “inactive”.
Still for that read-out and setting: the value for `CC(C)Cc1ccc([C@H](C)C(=O)O)cc1` was “inactive”; that for `CN=c1nc(-c2ccccc2)n(-c2ccccc2)s1` was “inactive”; that for `CN(C)C(N)=NCCC[C@H](N)C(=O)O` was “inactive”.
`O=c1[nH]c2cc(Cl)c(Cl)cc2[nH]c1=O`: the Potency result is “inactive”.
For `CCN1/C(=C/C(C)=O)Sc2ccc(OC)cc21`, the Potency result is “inactive”.
Consider `CC[C@@H](C)[C@H]1O[C@]2(CC[C@@H]1C)C[C@@H]1C[C@@H](C/C=C(\C)[C@@H](O[C@H]3C[C@H](OC)[C@@H](O[C@H]4C[C@H](OC)[C@@H](O)[C@H](C)O4)[C@H](C)O3)[C@@H](C)/C=C/C=C3\CO[C@@H]4[C@H](O)C(C)=C[C@@H](C(=O)O1)[C@]34O)O2`, for which the Potency result was “inactive”.
Consider `O=C1NC(O)=NC1(c1ccccc1)c1ccccc1`, for which the Potency result is “inactive”.
As for `O=C(O)CCCC[C@@H]1CCSS1`, the Potency result was “inactive”.
Turning to `NCCCCCCCCCCN`, the Potency entry is “inactive”.

The next experiment concerns the target RecQ-like DNA helicase BLM (Homo sapiens) (UniProt P54132). Briefly: qHTS Validation Assay for Inhibitors of Bloom's syndrome helicase (BLM) (AID 2364). Also: potency is read from the fitted curve at half-maximal effect. The conditions noted are these: BLM helicase DNA unwinding, fluorescence, in vitro; series mostly up to 57.1 µM. Put shortly: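 50 nM BLM preincubated 15 min at room temperature with compound in pH 8.0 Tris buffer containing 2.5 ug/ml poly(dI-dC); started with 200 nM TAMRA/BHQ-2 forked duplex and 2 mM ATP (final). Unwinding read as TAMRA fluorescence increase, two reads 2 h apart.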
`O=C(Nc1ccccc1)c1cc([N+](=O)[O-])ccc1Cl`: the Potency entry is “inactive”.
The same measure, in the same setting: the value for `CCCCCCCCCCCCCCCCCC(=O)OC(CC(=O)O)C[N+](C)(C)C` (stereo not drawn) was “inactive”.
Take `NC[C@@H]1O[C@H](C23CC4CC(CC(C4)C2)C3)Cc2c1ccc(O)c2O`: the Potency result was “inactive”.
The same measure, in the same setting: the value for `O=C(Nc1cccc(C(=O)Nc2ccc(S(=O)(=O)O)c3cc(S(=O)(=O)O)cc(S(=O)(=O)O)c23)c1)Nc1cccc(C(=O)Nc2ccc(S(=O)(=O)O)c3cc(S(=O)(=O)O)cc(S(=O)(=O)O)c23)c1` was “inactive”; that for `O=C1C(SCCO)=C(SCCO)C(=O)c2ccccc21` was 28.2 µM (active).
On the same count and under the same terms, next, `CO/N=C(\C(=O)N[C@@H]1C(=O)N2C(C(=O)O)=C(COC(C)=O)CS[C@H]12)c1csc(N)n1` (stereo in doubt): “inactive”.
On to `Nc1ccn([C@@H]2O[C@H](CO)[C@@H](O)[C@@H]2O)c(=O)n1`, for which the Potency result was “inactive”.
`COc1ccccc1CNCCCCCCNCCCCCCCCNCCCCCCNCc1ccccc1OC`: the Potency is 17.8 µM (active).
`NCCCCCCCCCCN`: the Potency result is “inactive”.
